In the supplement of paper PMC6555819:

What was measured:
Experiment in all cases: PBM binding z-score (relative to random genomic background probes); higher = stronger binding; sequences stand for … in GC…GCGATTGACAGCGTAGAATGAAGG
[1] = tested on: FXR:RXRa (NR concentration 270 nM, RXRa partner concentration 90 nM)
Procedure, shortened: (§1)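 Antibodies against each partner of ligand-free nuclear receptor dimers (one per run) detected binding on custom Agilent 4×180K protein-binding microarrays after 1 h incubation. The double-stranded probes had 34-nt variable regions carrying direct-repeat seeds, single-nucleotide variants, half-site ablations and random human genomic background sequences. Binding z-scores, from regression-normalized fluorescence, use the random background probes as reference.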

[2] = tested on: LXRa:RXRa (NR concentration 270 nM, RXRa partner concentration 90 nM)
Procedure, shortened: as §1

[3] = tested on: LXRa homodimer (NR concentration 270 nM)
Procedure, shortened: as §1

[4] = tested on: LXRb:RXRa (NR concentration 270 nM, RXRa partner concentration 90 nM)
Procedure, shortened: as §1

[5] = tested on: LXRb homodimer (NR concentration 270 nM)
Procedure, shortened: as §1

[6] = tested on: PPARa:RXRa (NR concentration 270 nM, RXRa partner concentration 90 nM)
Procedure, shortened: as §1

[7] = tested on: PPARg:RXRa (NR concentration 180 nM, RXRa partner concentration 90 nM)
Procedure, shortened: as §1

[8] = tested on: PPARg:RXRa 270nM:90nM, anti-RXR (NR concentration 270 nM, RXRa partner concentration 90 nM)
Procedure, shortened: as §1

[9] = tested on: PPARg:RXRa 30nM:10nM, anti-RXR (NR concentration 30 nM, RXRa partner concentration 10 nM)
Procedure, shortened: as §1

[10] = tested on: PPARg:RXRa 90nM:30nM, anti-RXR (NR concentration 90 nM, RXRa partner concentration 30 nM)
Procedure, shortened: as §1

[11] = tested on: PPARg:RXRa DBDmut IVT, anti-RXR (DBD mutation: RXRa K156A/R161A, NR concentration 270 nM, RXRa partner concentration 90 nM)
Procedure, shortened: as §1

[12] = tested on: PPARg:RXRa IVT, anti-PPARg (NR concentration 270 nM, RXRa partner concentration 90 nM)
Procedure, shortened: as §1

[13] = tested on: PPARg DBDmut:RXRa IVT, anti-PPARg (DBD mutation: PPARg1 K132A/R137A, NR concentration 270 nM, RXRa partner concentration 90 nM)
Procedure, shortened: as §1

[14] = tested on: PPARg DBDmut IVT, anti-PPARg (DBD mutation: PPARg1 K132A/R137A, NR concentration 270 nM)
Procedure, shortened: as §1

[15] = tested on: PPARg homodimer (NR concentration 180 nM)
Procedure, shortened: as §1

[16] = tested on: PXR:RXRa (NR concentration 270 nM, RXRa partner concentration 90 nM)
Procedure, shortened: as §1

[17] = tested on: PXR homodimer (NR concentration 270 nM)
Procedure, shortened: as §1

[18] = tested on: RARa:RXR (NR concentration 270 nM, RXRa partner concentration 90 nM)
Procedure, shortened: as §1

[19] = tested on: RARa homodimer (NR concentration 270 nM)
Procedure, shortened: as §1

[20] = tested on: RARb:RXRa (NR concentration 270 nM, RXRa partner concentration 90 nM)
Procedure, shortened: as §1

Sequence	PBM binding z-score [1]	PBM binding z-score [2]	PBM binding z-score [3]	PBM binding z-score [4]	PBM binding z-score [5]	PBM binding z-score [6]	PBM binding z-score [7]	PBM binding z-score [8]	PBM binding z-score [9]	PBM binding z-score [10]	PBM binding z-score [11]	PBM binding z-score [12]	PBM binding z-score [13]	PBM binding z-score [14]	PBM binding z-score [15]	PBM binding z-score [16]	PBM binding z-score [17]	PBM binding z-score [18]	PBM binding z-score [19]	PBM binding z-score [20]
ATCTCTAGGTAAAAGTGCAGTGAATCCCGAGGAT	0.179	-0.141	-0.393	0.0767	0.339	2.81	4.31	5.78	3.66	6.27	2.08	2.5	0.765	0.971	0.819	0.0221	0.246	-0.0111	0.256	0.518
TCTTGTAGCTCAACAGGAGGTTAAGAAAGATCGA	-0.163	0.472	-0.218	0.222	-0.709	0.659	-0.365	0.868	2.01	1.4	0.679	-0.415	0.889	0.0315	-0.822	0.474	-0.26	0.724	-0.715	-0.0252
TCGAGTAGGTTAGGTGCATTCAGAATGGCGTCGA	-0.264	-0.0402	-0.55	0.172	-1.05	0.236	-0.209	0.709	0.736	0.505	1.94	1.03	-0.609	-0.486	-0.132	0.0438	0.333	-0.0756	-0.18	0.175
GCGATTAGTTGAAAGGGCAACCGAATGATTCTCG	0.286	0.514	-0.112	0.595	-0.521	1.88	1.74	3.51	1.24	2.72	0.242	0.29	-0.291	-0.4	0.619	0.575	0.0647	1.43	-0.197	1.87
GGAACGATGGCAAAGTTGATAGCATCTGTCGACG	-0.553	-0.632	-0.475	-0.708	-0.97	0.994	1.79	3.3	1.16	2.88	-0.422	-0.327	0.0385	-1.16	-0.819	-0.402	-0.23	-0.727	-1.19	-0.325
TCATATACGTAAAAGGTGAAAGTCGGTGTGGTAA	1.58	1.77	0.215	1.7	0.467	2.81	1.68	3.88	4.6	4.19	2.65	1.71	2.06	2.25	1.84	1.35	0.642	1.89	1.88	1.9
GCTAGTTGGTCATTAAAAGGTCACACACCGGTCG	3.71	4.83	6.37	4.7	1.12	4.31	1.92	3.77	1.5	2.68	1.97	2.97	-0.134	0.443	4.31	5.25	1.39	6.14	1.98	4.4
AGAATGCGGTTAAGATCAGGGAAACAGAATACAT	-0.249	-0.195	-0.0658	-0.185	-0.913	-0.181	0.331	0.0448	0.301	0.258	-0.441	-0.00811	0.624	0.11	0.393	-0.295	-0.312	-0.225	0.513	-0.152
CAAACTAGGTCAAGATCAAAGTCGGTTTGTGCCA	3.58	2.31	0.143	1.67	0.237	4.66	7.62	6.55	4.29	6.19	8.24	8.61	5.86	4.95	2.34	1.31	-0.0944	2.05	0.622	4.02
TGTCAAAGTTCAATGGTAACGTAAGTATCCACAC	5.2	5.16	2.81	3.03	0.934	4.31	6.86	6.53	4.18	6.12	-0.339	3.53	0.89	1.61	2.42	3.89	2.86	2.38	1.11	4.58
AGAATAAGGTTATTAAGATCAGGGAATTGCGGTC	1.43	1.6	0.352	1.32	-0.02	2.42	1.12	1.67	0.45	1.38	2.24	1.81	1.52	0.812	1.04	1.13	0.666	1.49	1.34	1.72
TCGAGTAGGTTAGGGGCATTCACAATGGCGTCGA	0.495	0.167	-0.286	0.973	-0.112	1.38	1.01	1.84	1.59	1.94	2.39	1.39	-0.325	-0.622	0.582	0.481	0.107	0.506	-0.0724	0.977
ATCGAAAGGTCGACGAGGTGGGTATACACCGTTT	3.58	3.27	0.14	2.55	0.209	4.1	2.2	2.89	0.706	1.6	0.15	1.75	0.733	1.26	1.34	2.6	0.341	2.98	-0.0132	3.68
